Laboratory results taken from PubChem BioAssay (NCI).
Compounds without any hit were thinned out: in the full panel of roughly 79,000, 15% have a hit. Rule as the data show it: active = growth inhibition above about 70%; inactive = the rest.

Key:
[1] = NCI Yeast Anticancer Drug Screen. Data for the rad50 strain (AID 155);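 also: 0% = growth of vehicle-only cultures of the same strain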; details: S. cerevisiae rad50 strain growth inhibition; at 50.0 µM; hits give high values
Summary of the method: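 Yeast carrying a defined DNA repair defect were exposed to test compounds, and growth was compared with vehicle-treated controls to give percent inhibition.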

[2] = NCI Yeast Anticancer Drug Screen. Data for the mec2-1 strain (AID 157); details: S. cerevisiae mec2-1 strain, at 50.0 µM, hits give high values
Summary of the method: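 Using mec2-1 yeast: add compound, measure growth, express inhibition versus vehicle-treated cultures.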

[3] = NCI Yeast Anticancer Drug Screen. Data for the sgs1 mgt1 strain (AID 161);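 also: 0% = growth of cultures given vehicle only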; details: S. cerevisiae sgs1 mgt1 strain, at 50.0 µM, hits give high values
Summary of the method: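 Growth of a repair-deficient yeast mutant was monitored after compound treatment and expressed as inhibition relative to vehicle-treated cultures.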

[4] = NCI Yeast Anticancer Drug Screen. Data for the cln2 rad14 strain (AID 165);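 also: 0% = growth equal to vehicle treated cultures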; details: S. cerevisiae cln2 rad14 strain, at 50.0 µM, hits give high values
Summary of the method: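 Yeast strain cln2 rad14, bearing defects in cell cycle control and DNA repair, serves as the test system; values reflect growth inhibition compared with vehicle.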

[5] = NCI Yeast Anticancer Drug Screen. Data for the bub3 strain (AID 167); details: S. cerevisiae bub3 mutant strain, at 50.0 µM, hits give high values
Summary of the method: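 Compounds were applied to a genetically altered yeast strain carrying a cell-cycle control defect. Growth inhibition was scored against vehicle-treated controls.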

[6] = NCI Yeast Anticancer Drug Screen. Data for the mlh1 rad18 strain (AID 175); details: S. cerevisiae mlh1 rad18 strain growth inhibition; at 50.0 µM; hits give high values
Summary of the method: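 Steps: expose repair-defective yeast to compound; measure growth; express inhibition against vehicle-treated controls.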

Measured: growth inhibition

NC(=O)c1ccc(N=C(N)N=C(N)N)cc1
inactive: [1] 7.3% | [2] -15.6% | [3] -20% | [4] -36.2% | [5] -11.8% | [6] -2.05%

Cc1cc2nc(CC(=O)c3cccc([N+](=O)[O-])c3)c(=O)[nH]c2cc1C
inactive: [1] 22.2% | [2] 10.9% | [3] 7.1% | [4] 20.5% | [5] -6.15% | [6] 39.5%

CCOC(=O)CNN
inactive: [1] -7.2% | [2] 9.3% | [3] -12.2% | [4] 9.75% | [5] -14.8% | [6] -30.1%

CSC(=N\N=C\c1ccc(N(C)C)cc1)/N=C/N(C)C
inactive: [1] -4.3% | [2] -8.15% | [3] 6.05% | [4] 7.65% | [5] 18.6% | [6] 25.1%

CCCCNC1(C#N)CCN(Cc2ccccc2)CC1
inactive: [1] -2.25% | [2] -7.95% | [3] -5.9% | [4] 6.75% | [5] -1.25% | [6] -5.7%

O=C(O)/C=C/C(=O)NCc1ccccc1
inactive: [1] 34.6% | [2] 42.6% | [3] 48% | [4] 1.4% | [5] 44.4% | [6] 26.7%

CCCCCCCO
inactive: [1] -11% | [2] -17.9% | [3] -28.8% | [4] 2.25% | [5] -14.7% | [6] -11.9%

O=C(O)C(Cc1ccccc1)C(=O)O
inactive: [1] 5.8% | [2] -7.15% | [3] -27.7% | [4] -33% | [5] -18.4% | [6] -7.2%

O=[N+]([O-])c1ccc(S(=O)(=O)NN=C2CCCCC2)cc1
inactive: [1] 19.9% | [2] 13.2% | [3] 8.1% | [4] -31% | [5] 8.85% | [6] 37.8%

N#CC(=Nc1cccc(F)c1)C1=C(O)c2ccccc2C1=O
inactive: [1] 11.6% | [2] -2.6% | [3] 22.4% | [4] 27.6% | [5] 20.5% | [6] 18.8%

O=S(=O)(O)c1ccc(Cl)c(Cl)c1
inactive: [1] -0.35% | [2] -15% | [3] -3.4% | [4] 15.4% | [5] -19.5% | [6] -2.25%

CCS(=O)(=O)c1cc(=O)[nH]c(=O)[nH]1
inactive: [1] 22.1% | [2] 24.9% | [3] -30.9% | [4] 32.5% | [5] -1.45% | [6] -1.6%

Nc1ccc(NC(=O)c2cccc(N)c2)cc1
inactive: [1] 15.2% | [2] 3.5% | [3] 6.4% | [4] -7.8% | [5] 19.2% | [6] 22%

COc1cc2c(cc1O)CC[C@@H]1C2CC[C@@]2(C)C1CC[C@@H]2O (some centres not stated)
inactive: [1] -11.6% | [2] -13.4% | [3] -15.2% | [4] -26.6% | [5] -13.8% | [6] 18.3%

CC(=Nc1ccccc1)C1=C(O)C(Cc2cccc(F)c2)NC1=O (configuration not stated)
inactive: [1] 5.3% | [2] 4.35% | [3] 13.6% | [4] 2.3% | [5] -2.5% | [6] -22%

O=C(NCCNC(=O)c1ccc(Cl)cc1Cl)c1ccc(Cl)cc1Cl
inactive: [1] -9.25% | [2] -10.8% | [3] -4% | [4] -42.2% | [5] -1.25% | [6] -20.2%

S=C(Nc1ccccc1)N1CCCCC1
inactive: [1] -2.8% | [2] 1.25% | [3] -10.2% | [4] -39.3% | [5] 2.4% | [6] -8.4%

c1c(-c2cc(C3CC3)[nH]n2)n[nH]c1C1CC1
inactive: [1] -62% | [2] -0.25% | [3] -17.6% | [4] -16.4% | [5] 1.8% | [6] 2.35%

C=CC(=O)OCCCCCCCC
inactive: [1] 5.4% | [2] -14.3% | [3] -29.4% | [4] -34.5% | [5] 2.4% | [6] 2.85%

CC(=O)NCc1cc(C)c(C)cc1C
inactive: [1] 12.5% | [2] -20.1% | [3] 1.25% | [4] 9.15% | [5] 5.3% | [6] 8.5%

CC1CCC2C(C)(C)C3CC12CC1OC13C (configuration not stated)
inactive: [1] -17.4% | [2] -30.4% | [3] 0.7% | [4] 4.95% | [5] 0.65% | [6] -14.5%

O=C(O)/C=C/c1ccc2c(c1)CCC2
inactive: [1] 28.6% | [2] 18.1% | [3] 48.4% | [4] 23.8% | [5] 50.6% | [6] 42.2%

OC(c1ccccn1)C(O)c1ccccn1 (configuration not stated)
inactive: [1] -2.55% | [2] -4.45% | [3] -0.6% | [4] -9% | [5] -5.6% | [6] 3.2%

O=C1C[C@H](c2ccccc2)[C@H](c2ccccc2)C1
inactive: [1] 24.2% | [2] 4.85% | [3] 10.4% | [4] -4.25% | [5] -5.55% | [6] 9.8%

S=c1nn[nH]c2ccccc12
inactive: [1] 17.4% | [2] 22.6% | [3] 8.6% | [4] 8.1% | [5] 7.8% | [6] 8.25%

O=[N+]([O-])c1ccc(-c2noc(-c3cccs3)n2)cc1
inactive: [1] -3.2% | [2] -31.9% | [3] 13.4% | [4] 15% | [5] 10.7% | [6] -11.8%

O=[N+]([O-])c1ccccc1N=Nc1ccc(O)cc1O
inactive: [1] 35.4% | [2] 21.1% | [3] 31.9% | [4] -23.4% | [5] 10.7% | [6] 39.2%

COCCCNC(=O)c1nnn2c1nc(N)c1cc(Cl)ccc12
inactive: [1] -2.65% | [2] 2.75% | [3] 25.6% | [4] 3.2% | [5] 23.6% | [6] 10.6%

O=C1C=CC(=O)N1c1ccc(I)cc1Cl
inactive: [1] 29.9% | [2] 18.3% | [3] 44.1% | [4] 23.8% | [5] 32.3% | [6] 22.1%

CC(=O)Oc1ccc(Br)cc1C(=O)O
inactive: [1] -15.2% | [2] -24.2% | [3] -9.7% | [4] -26.9% | [5] -10.6% | [6] 4.15%

Cc1cc2nc(CC(=O)c3ccccc3)c(=O)[nH]c2cc1C
inactive: [1] 15.7% | [2] 0.95% | [3] 13.3% | [4] 9.4% | [5] -15.7% | [6] 31.3%

COC(=O)Nc1nc2ccc(C(=O)c3cccs3)cc2[nH]1
inactive: [1] -1.25% | [2] 33.4% | [3] 17.5% | [4] -35% | [5] 24.4% | [6] 19%

CC(CC(=O)c1ccccc1)c1ccccc1 (configuration not stated)
inactive: [1] -7.9% | [2] -18.4% | [3] -10.7% | [4] -13.7% | [5] -19.4% | [6] 10.2%

CC(=O)/C(Cc1ccccc1)=N/O
inactive: [1] 10.7% | [2] 4.55% | [3] 15.8% | [4] -4% | [5] -2.1% | [6] 2.15%

CCCCNC(=O)C(=O)NCCCC
inactive: [1] 10.8% | [2] 7.2% | [3] 4.6% | [4] 28.6% | [5] 7% | [6] 1.75%

N#CC1(Nc2ccc3c4c(cccc24)CC3)CCCCC1
inactive: [1] 0.8% | [2] 7.2% | [3] 15.1% | [4] 16% | [5] 26.2% | [6] 12.5%

Oc1ccc(N=Nc2ccc(Br)cc2)c(O)c1
inactive: [1] 4.15% | [2] 31.3% | [3] 30.2% | [4] -20.1% | [5] 33.6% | [6] 22.8%

O=C1Cc2ccccc2C(=O)O1
inactive: [1] 25.9% | [2] -16.5% | [3] 1.95% | [4] -22.1% | [5] -5.15% | [6] 15.6%

S=C1CCCCCN1
inactive: [1] 47.6% | [2] 17.8% | [3] 42.6% | [4] 9.95% | [5] 30.4% | [6] 30.8%

COc1cccc(/C=N/NC(=S)NC2CC3CCC2C3)c1O (configuration not stated)
inactive: [1] -21.6% | [2] -33.1% | [3] -3.4% | [4] -9.9% | [5] -13.9% | [6] -3.5%

COc1ccccc1NC(=O)c1cc2cc(Br)ccc2cc1O
inactive: [1] 34.8% | [2] 41.1% | [3] 55.7% | [4] 41.6% | [5] 49% | [6] 34.2%

C[N+](C)=c1ccc2nc3c(cc(Nc4ccccc4)c4ccccc43)oc-2c1
inactive: [1] 20.1% | [2] 49.6% | [3] 30.1% | [4] 29.6% | [5] 38% | [6] 39.2%
